{"source": "PubChem BioAssay (NCATS)", "note": "Inconclusive results are not listed. The source made the active and inactive calls. The call rests on the fitted dose curve; in most records, active means well fitted inhibition curve with a large enough effect; inconclusive means small, poorly fitted or top-dose-only effect; inactive means no such curve, though single readings can be large or run the other way. Potency means the concentration at half of the fitted maximal effect.", "data": [{"test": "BET inhibitor-based combinations targeting novel dependencies in MECOM-rearranged (r) AML: UCSD-AML1 cell line (AID 2202235); further: nearly all actives have a fitted effect of over 40% in size;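 on viability (% of control): plate controls were DMSO vehicle wells for no effect and blank wells for full effect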", "settings": "UCSD-AML1 AML cells viability, CellTiter-Glo, 48 h; series mostly up to 46 µM; viability (% of control): at the top concentration", "text": "Ecotropic viral insertion site 1 (EVI1) is located on chromosome 3q26.2 as part of the MECOM (MDS and EVI1 complex) locus. Under normal hematopoiesis, EVI1 is a regulator of hematopoietic stem cell maintenance and self-renewal and EVI1 levels decrease as the cells differentiate. In approximately 5-10% of de novo acute myeloid leukemia (AML) EVI1 is aberrantly expressed, including Chromosomal inv(3)(q21;q26.2) or t(3;3)(q21;q26.2) alterations (MECOM-r) that account for about 50% of AML with EVI1 overexpression 31. AMLs with high levels of EVI1 have a poor prognosis and an overall survival time averaging between 10-14 months. EVI1 overexpression confers resistance in leukemia cells, highlighting the need to develop new targeted therapies for EVI1 overexpressing AMLs. Here, we performed an unbiased chemical drug screening by evaluating the single agent activity of a collection of 2,480 oncology-focused, approved and investigational drugs (NCATS Mechanism Interrogation Plates, MIPE v5.0) against a panel of seven AML cell lines. These included four MECOM-r cell-lines (AML-191, AML-194, UCSD-AML1 and HNT-34) and three non-MECOM-r AMLs (MV4-11, OCI-AML3 and SET-2). Exploiting the mechanistic redundancy built in the library, we identified target-level sensitivities in MECOM-r AML cells and relative activity as compared to other AML subtypes.\nA collection of 2480 mechanistically annotated dugs (MIPE v5.0) was used to screen four 3q26.2 rearranged AML cell lines and three non-3q26.2 rearranged AML cell lines. This library purposely exploits redundancy by including multiple inhibitors of key onco-targets, while simultaneously encompassing mechanistic diversity, targeting more than 800 distinct mechanisms of action. Briefly, cells were seeded in 5 uL of growth media using a Multidrop Combi dispenser into 1536 well white polystyrene tissue culture treated plates (Corning) at a density of 500cells/well. For each cell-line, for each of the 2480 drugs in MIPE v5.0 library, an 11-point dose curve was generated via a 1536 pin-tool. Plates were incubated for 48 hr at standard incubator conditions, covered by a stainless steel gasketed lid to prevent evaporation. Cell viability was determined by luminescence based, Cell Titer Glo assay (Promega). In detail, 3 uL of Cell Titer Glo were added to each well and plates were incubated at room temperature for 15 min with a stainless-steel lid in place. Luminescence readings were taken using a Viewlux (PerkinElmer) with a 2 s exposure time per plate. Compound dose-response curves were normalized to DMSO and empty well controls on each plate. Quantitative drug activity data from dose-response curves was determined utilizing area Under the Curve (AUC) and Z-transformed AUC (Z-AUC, a mean-centering transformation applied to each individual cell-line screened).", "values": [{"smiles": "CC1c2ccccc2CN1NC(=O)c1ccc(Cl)c(S(N)(=O)=O)c1", "note": "(stereo not given)", "viability (% of control)": "106% (inactive)"}, {"smiles": "c1cc(Nc2cc(C3CC3)[nH]n2)nc(Nc2ccc3nc[nH]c3c2)n1", "Potency": "332 nM (active)"}, {"smiles": "Cc1cccc(-c2nn3c(c2-c2ccnc4ccc(C(N)=O)cc24)CCC3)n1", "viability (% of control)": "110% (inactive)"}, {"smiles": "O=C(O)C(O)Cc1ccc(O)c(O)c1", "note": "(stereo not given)", "viability (% of control)": "104% [at 92.2 µM] (inactive)"}, {"smiles": "CCOc1cc2ncc(C#N)c(Nc3ccc(OCc4ccccn4)c(Cl)c3)c2cc1NC(=O)/C=C/CN(C)C", "Potency": "3720 nM (active)"}, {"smiles": "CC1Cc2ccccc2N1NC(=O)c1ccc(Cl)c(S(N)(=O)=O)c1", "note": "(stereo not given)", "viability (% of control)": "110% (inactive)"}, {"smiles": "COc1cc2c(Nc3ccc(NC(=O)c4ccccc4)cc3)ncnc2cc1OCCCN1CCOCC1", "viability (% of control)": "122% (inactive)"}, {"smiles": "CC[C@H](NC(C)C)[C@H](O)c1ccc(O)c2[nH]c(=O)ccc12", "viability (% of control)": "107% (inactive)"}, {"smiles": "O=C1Nc2ccc(I)cc2/C1=C/c1cc(Br)c(O)c(Br)c1", "viability (% of control)": "112% (inactive)"}, {"smiles": "COc1ccc(Cl)c(Nc2ncnc3cc(OCC4CCN(C)CC4)c(OC)cc23)c1", "viability (% of control)": "99.7% (inactive)"}, {"smiles": "Cc1ccc(Nc2nccc(N(C)c3ccc4c(C)n(C)nc4c3)n2)cc1S(N)(=O)=O", "Potency": "18600 nM (active)"}, {"smiles": "Cc1[nH]c2ccc(F)cc2c1-c1nc2c3cccnc3c3ncccc3c2[nH]1", "Potency": "679 nM (active)"}, {"smiles": "O=C1NC(=O)C(c2cnc3ccccn23)=C1c1cn2c3c(cccc13)CN(C(=O)N1CCOCC1)CC2", "Potency": "1050 nM (active)"}, {"smiles": "COc1cc(OC)c(C(=O)CCCN2CCCC2)c(OC)c1", "viability (% of control)": "112% (inactive)"}, {"smiles": "Nc1nc(Nc2ccc(S(N)(=O)=O)cc2)nn1C(=O)c1c(F)cccc1F", "Potency": "2090 nM (active)"}, {"smiles": "CC(=O)[C@]1(O)Cc2c(O)c3c(c(O)c2[C@@H](O[C@H]2C[C@H](N)[C@H](O)[C@H](C)O2)C1)C(=O)c1ccccc1C3=O", "Potency": "148 nM (active)"}, {"smiles": "CNC(=O)c1nn(C)c2c1C(C)(C)Cc1cnc(Nc3ccc(N4CCN(C)CC4)cc3)nc1-2", "Potency": "934 nM (active)"}, {"smiles": "CCCCNc1cc(C(=O)O)cc(S(N)(=O)=O)c1Oc1ccccc1", "viability (% of control)": "110% (inactive)"}, {"smiles": "Cn1ccc2cc3c(cc21)CCN3C(=O)Nc1cccnc1", "viability (% of control)": "110% (inactive)"}, {"smiles": "Nc1ccc(S(N)(=O)=O)cc1", "viability (% of control)": "103% (inactive)"}, {"smiles": "CC1(C)CCC2=C(O1)c1ccccc1C(=O)C2=O", "Potency": "9340 nM (active)"}, {"smiles": "COc1cc(C(C)C)c(Oc2cnc(NC(CO)CO)nc2N)cc1I", "viability (% of control)": "108% (inactive)"}, {"smiles": "CC1CCN(c2cc(N3CCN(C)CC3)ccc2NC(=O)c2cc(C#N)c[nH]2)CC1", "Potency": "20900 nM (active)"}, {"smiles": "Cc1cc2c(cc1CC(=O)c1sccc1S(=O)(=O)Nc1onc(C)c1Cl)OCO2", "viability (% of control)": "58.8% (inactive)"}, {"smiles": "Nc1ncnc2c1c(COc1cccc(Cl)c1)nn2C1CCOCC1", "viability (% of control)": "98.1% (inactive)"}, {"smiles": "CCC(c1ccc(O)cc1)C(CC)c1ccc(O)cc1", "note": "(stereo not given)", "viability (% of control)": "94.5% (inactive)"}, {"smiles": "O=c1c(O)c(-c2ccc(O)cc2)oc2cc(O)cc(O)c12", "viability (% of control)": "93.5% (inactive)"}, {"smiles": "NS(=O)(=O)c1cccc2c1C(=O)c1cccc(O)c1C2=O", "Potency": "2090 nM (active)"}, {"smiles": "CCCn1c(=O)c2[nH]c(C34CC5CC3C[C@@H](C5)C4)nc2n(CCC)c1=O", "viability (% of control)": "109% (inactive)"}, {"smiles": "CN1CCC(=C2c3ccccc3CC(=O)c3sccc32)CC1", "viability (% of control)": "101% (inactive)"}, {"smiles": "Oc1ccc(C2CCN(c3ccnc4ccccc34)CC2)cc1O", "viability (% of control)": "102% (inactive)"}, {"smiles": "CCn1nnc2c(N3CCOCC3)nc(-c3ccc(NC(=O)Nc4ccc(C(=O)N5CCN(C)CC5)cc4)cc3)nc21", "Potency": "186 nM (active)"}, {"smiles": "CCc1c2c(nc3ccc(O)cc13)-c1cc3c(c(=O)n1C2)COC(=O)[C@]3(O)CC", "Potency": "8.3 nM (active)"}, {"smiles": "COc1ccc2nc3cc(Cl)ccc3c(Nc3cc(CN4CCCC4)c(O)c(CN4CCCC4)c3)c2n1", "Potency": "8330 nM (active)"}, {"smiles": "NC(=O)NO", "viability (% of control)": "112% (inactive)"}, {"smiles": "CC(C)[C@](O)(c1ccc2cc(OC(F)F)c(OC(F)F)cc2c1)c1cn[nH]n1", "viability (% of control)": "112% (inactive)"}, {"smiles": "NC(=O)c1ncn([C@@H]2O[C@H](CO)[C@@H](O)[C@H]2O)n1", "Potency": "18600 nM (active)"}, {"smiles": "CCOc1cc(C(C)(C)C)ccc1C1=N[C@@](C)(c2ccc(Cl)cc2)[C@@](C)(c2ccc(Cl)cc2)N1C(=O)N1CCN(CC(=O)N2CCOCC2)CC1", "Potency": "4090 nM (active)"}, {"smiles": "CCC(CC)CC1(C(=O)Nc2ccccc2SC(=O)C(C)C)CCCCC1", "viability (% of control)": "101% (inactive)"}, {"smiles": "CC(C)NCC(O)COc1ccc(CCOCC2CC2)cc1", "note": "(stereo not given)", "viability (% of control)": "106% (inactive)"}]}]}
